A short description of assay [1]: NCI Yeast Anticancer Drug Screen. Data for the rad50 strain (AID 155).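 Note: 0% = growth of vehicle-only cultures of the same strain.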 The conditions noted are these: S. cerevisiae rad50 strain growth inhibition, active compounds read high. The method in brief:
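Growth of the mutant yeast was measured after compound exposure and referenced to vehicle-treated cultures.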

A short description of assay [2]: NCI Yeast Anticancer Drug Screen. Data for the mec2-1 strain (AID 157). The settings on record: S. cerevisiae mec2-1 strain, active compounds read high. The method in brief: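 Strain: mec2-1 (DNA repair/cell cycle alteration). Compound exposure, then growth measured; inhibition expressed relative to vehicle.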
Assay [3] is described as follows: NCI Yeast Anticancer Drug Screen. Data for the sgs1 mgt1 strain (AID 161).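 Note: 0% = growth of cultures given vehicle only.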 The settings on record: S. cerevisiae sgs1 mgt1 strain, active compounds read high. An outline of the steps:
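Inhibition of yeast growth, normalised to vehicle-treated controls, is reported for a strain bearing genetic alterations in DNA damage repair.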

Assay [4] in a line: NCI Yeast Anticancer Drug Screen. Data for the cln2 rad14 strain (AID 165).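 Note: 0% = growth equal to vehicle treated cultures.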 The settings on record: S. cerevisiae cln2 rad14 strain, active compounds read high. An outline of the steps: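 Compounds are applied to the cln2 rad14 yeast strain, and growth is then compared with that of vehicle-treated cultures to give inhibition.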
A short description of assay [5]: NCI Yeast Anticancer Drug Screen. Data for the bub3 strain (AID 167). The settings on record: S. cerevisiae bub3 mutant strain, active compounds read high. The method in brief: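 Whole-cell yeast assay. The mutant strain was incubated with compounds, and growth inhibition was determined by comparison with vehicle-treated cells.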
The nature of assay [6]: NCI Yeast Anticancer Drug Screen. Data for the mlh1 rad18 strain (AID 175). The conditions noted are these: S. cerevisiae mlh1 rad18 strain growth inhibition, active compounds read high. An outline of the steps:
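Read-out is yeast growth inhibition, calculated against vehicle-only controls. The compound was applied to a strain engineered with DNA damage repair alterations.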

[7] abbreviates: at 5.0 µM (retest, dose inferred, filed as 0.5).
Setting [8] is: at 50.0 µM (retest, dose inferred, filed as 5.0).

Molecules are shown by their SMILES. The panel holds about 79,000 compounds, 15% with a hit somewhere; the sample as a whole holds those more often. Values without a mark were called inactive. The source made the active and inactive calls. Cut-off read from the data, not from the text of the source: active = growth inhibition above about 70%; inactive = the rest.

As for `CN(C)CCCC(=O)OCC[N+](C)(C)C`, the growth inhibition is -2% in assay [1] (setting [7]); 4% in assay [1] (setting [8]); -39.2% in assay [1] (at 50.0 µM); -4% in assay [2] (setting [7]); 6% in assay [2] (setting [8]); -8.5% in assay [2] (at 50.0 µM). The growth inhibition in assay [3] (setting [7]) was -4%; in assay [3] (setting [8]), -2%; in assay [3] (at 50.0 µM) it was -11.2%; in assay [4] (setting [7]), -14%; in assay [4] (setting [8]), -3%; in assay [4] (at 50.0 µM), 64.3%. Also, the growth inhibition in assay [5] (setting [7]) was -1%; in assay [5] (setting [8]), 5%; in assay [5] (at 50.0 µM), 14.2%; in assay [6] (setting [7]), -4%; in assay [6] (setting [8]), 5%; in assay [6] (at 50.0 µM) it was -12.5%.

Regarding `CCOC(=O)C1(C#N)C(=O)CSC1=Nc1ccccc1Cl` (stereo not given), the growth inhibition was -7% in assay [1] (setting [7]); -14% in assay [1] (setting [8]); -5.95% in assay [1] (at 50.0 µM); -16% in assay [2] (setting [7]); -11% in assay [2] (setting [8]); -8.75% in assay [2] (at 50.0 µM). Further, the growth inhibition in assay [3] (setting [7]) was -4%; in assay [3] (setting [8]) it was -2%; in assay [3] (at 50.0 µM), 25%; in assay [4] (setting [7]) it was 13%; in assay [4] (setting [8]), 17%; in assay [4] (at 50.0 µM), -9.95%. Moreover, the growth inhibition is -14% in assay [5] (setting [7]); -10% in assay [5] (setting [8]); 18.4% in assay [5] (at 50.0 µM); -33% in assay [6] (setting [7]); -54% in assay [6] (setting [8]); -3.4% in assay [6] (at 50.0 µM).

`Cc1cc(NCCCCCCNc2cc(C)nc3cc(N(C)C)ccc23)c2ccc(N(C)C)cc2n1`: the growth inhibition in assay [1] (setting [7]) is 11%; in assay [1] (setting [8]), 90% (active); in assay [1] (at 50.0 µM), 68.5%; in assay [2] (setting [7]), 0%; in assay [2] (setting [8]) it was 96% (active); in assay [2] (at 50.0 µM) it was 85.2% (active). The growth inhibition in assay [3] (setting [7]) is 9%; in assay [3] (setting [8]) it was 95% (active); in assay [3] (at 50.0 µM), 26.7%; in assay [4] (setting [7]), 8%; in assay [4] (setting [8]), 79% (active); in assay [4] (at 50.0 µM), 13%. Besides, the growth inhibition was -7% in assay [5] (setting [7]); 96% (active) in assay [5] (setting [8]); 1.15% in assay [5] (at 50.0 µM); 7% in assay [6] (setting [7]); 92% (active) in assay [6] (setting [8]); 7.45% in assay [6] (at 50.0 µM).

As for `CN(C)CCOc1cc2c(c3ccccc13)-c1ccccc1C2O` (stereo not given), the growth inhibition in assay [1] (setting [7]) is 30%; in assay [1] (setting [8]) it was 96% (active); in assay [1] (at 50.0 µM), 98.3% (active); in assay [2] (setting [7]), 0%; in assay [2] (setting [8]), 45%; in assay [2] (at 50.0 µM), 26.8%. Besides, the growth inhibition was 9% in assay [3] (setting [7]); 69% in assay [3] (setting [8]); 67.8% in assay [3] (at 50.0 µM); 1% in assay [4] (setting [7]); 31% in assay [4] (setting [8]); 38.1% in assay [4] (at 50.0 µM). In addition, the growth inhibition in assay [5] (setting [7]) was 2%; in assay [5] (setting [8]) it was 34%; in assay [5] (at 50.0 µM), 34.5%; in assay [6] (setting [7]), 7%; in assay [6] (setting [8]), 83% (active); in assay [6] (at 50.0 µM) it was 72.8% (active).

Regarding `N#Cc1ccccc1[N+](=O)[O-]`, the growth inhibition in assay [1] (setting [7]) is 16%; in assay [1] (setting [8]), 95% (active); in assay [1] (at 50.0 µM), 67.5%; in assay [2] (setting [7]), 1%; in assay [2] (setting [8]), 58%; in assay [2] (at 50.0 µM), 20.4%. In addition, the growth inhibition in assay [3] (setting [7]) was 3%; in assay [3] (setting [8]), 63%; in assay [3] (at 50.0 µM), 59.8%; in assay [4] (setting [7]), -1%; in assay [4] (setting [8]) it was 25%; in assay [4] (at 50.0 µM), 0.35%. Further, the growth inhibition in assay [5] (setting [7]) was -3%; in assay [5] (setting [8]), 54%; in assay [5] (at 50.0 µM), 61.4%; in assay [6] (setting [7]), 4%; in assay [6] (setting [8]), 93% (active); in assay [6] (at 50.0 µM), 79.5% (active).

In the case of `CN(C)CC(CN(C)C)C(=O)c1ccc(Oc2ccc(Cl)cc2)cc1`, the growth inhibition is 72% (active) in assay [1] (setting [7]); 98% (active) in assay [1] (setting [8]); 7.8% in assay [1] (at 50.0 µM); 60% in assay [2] (setting [7]); 99% (active) in assay [2] (setting [8]); 52.3% in assay [2] (at 50.0 µM). For the same molecule, the growth inhibition in assay [3] (setting [7]) was 85% (active); in assay [3] (setting [8]), 99% (active); in assay [3] (at 50.0 µM), 50.9%; in assay [4] (setting [7]), 36%; in assay [4] (setting [8]), 98% (active); in assay [4] (at 50.0 µM) it was 5.15%. Besides, the growth inhibition in assay [5] (setting [7]) was 72% (active); in assay [5] (setting [8]), 99% (active); in assay [5] (at 50.0 µM), 51.6%; in assay [6] (setting [7]), 92% (active); in assay [6] (setting [8]), 98% (active); in assay [6] (at 50.0 µM) it was 6.95%.

Regarding `CCCCCCCN1C(=O)c2ccccc2S1(=O)=O`, the growth inhibition in assay [1] (setting [7]) is -2%; in assay [1] (setting [8]), 95% (active); in assay [1] (at 50.0 µM), 95.1% (active); in assay [2] (setting [7]) it was -12%; in assay [2] (setting [8]) it was 76% (active); in assay [2] (at 50.0 µM) it was 87.3% (active). The growth inhibition in assay [3] (setting [7]) is 12%; in assay [3] (setting [8]) it was 94% (active); in assay [3] (at 50.0 µM), 86.2% (active); in assay [4] (setting [7]), -4%; in assay [4] (setting [8]), 73% (active); in assay [4] (at 50.0 µM), 43%. Besides, the growth inhibition is 14% in assay [5] (setting [7]); 89% (active) in assay [5] (setting [8]); 93.5% (active) in assay [5] (at 50.0 µM); 39% in assay [6] (setting [7]); 96% (active) in assay [6] (setting [8]); 84.8% (active) in assay [6] (at 50.0 µM).

For the molecule `NCC(CS)C(=O)NC(CS)C(=O)NC(CS)C(=O)NCCNc1ccc(NCCNC(=O)C(CS)NC(=O)C(CS)NC(=O)C(CN)CS)c2c1C(=O)c1c(O)ccc(O)c1C2=O` (stereo not given), the growth inhibition in assay [1] (setting [7]) is 80% (active); in assay [1] (setting [8]), 78% (active); in assay [1] (at 50.0 µM), 61.1%; in assay [2] (setting [7]) it was 34%; in assay [2] (setting [8]), 85% (active); in assay [2] (at 50.0 µM) it was 70.8% (active). In addition, the growth inhibition in assay [3] (setting [7]) was 36%; in assay [3] (setting [8]), 82% (active); in assay [3] (at 50.0 µM), 72% (active); in assay [4] (setting [7]), 23%; in assay [4] (setting [8]), 84% (active); in assay [4] (at 50.0 µM), 65.7%. Besides, the growth inhibition in assay [5] (setting [7]) is 36%; in assay [5] (setting [8]) it was 58%; in assay [5] (at 50.0 µM), 65%; in assay [6] (setting [7]) it was 40%; in assay [6] (setting [8]), 75% (active); in assay [6] (at 50.0 µM), 53.9%.

`CN(C)c1ccc(-c2c(C#N)c(S)n(NS(=O)(=O)c3ccccc3)c(=O)c2C#N)cc1`: the growth inhibition in assay [1] (setting [7]) was 94% (active); in assay [1] (setting [8]), 96% (active); in assay [1] (at 50.0 µM), 35.4%; in assay [2] (setting [7]) it was 31%; in assay [2] (setting [8]), 95% (active); in assay [2] (at 50.0 µM), 75.3% (active). Further, the growth inhibition in assay [3] (setting [7]) is 38%; in assay [3] (setting [8]) it was 95% (active); in assay [3] (at 50.0 µM), 61.2%; in assay [4] (setting [7]) it was 50%; in assay [4] (setting [8]) it was 69%; in assay [4] (at 50.0 µM), 31.8%. Besides, the growth inhibition is 45% in assay [5] (setting [7]); 93% (active) in assay [5] (setting [8]); 58.1% in assay [5] (at 50.0 µM); 91% (active) in assay [6] (setting [7]); 94% (active) in assay [6] (setting [8]); 60.7% in assay [6] (at 50.0 µM).

With `O=C(O)c1ccccc1NC(c1ccccc1)c1ccc2cccnc2c1O` (stereo not given), the growth inhibition in assay [1] (setting [7]) is -15%; in assay [1] (setting [8]) it was 94% (active); in assay [1] (at 50.0 µM) it was 96.8% (active); in assay [2] (setting [7]), -3%; in assay [2] (setting [8]) it was 91% (active); in assay [2] (at 50.0 µM), 93% (active). Moreover, the growth inhibition in assay [3] (setting [7]) was 0%; in assay [3] (setting [8]), 87% (active); in assay [3] (at 50.0 µM) it was 96.8% (active); in assay [4] (setting [7]) it was -39%; in assay [4] (setting [8]), 88% (active); in assay [4] (at 50.0 µM), 93.3% (active). Also, the growth inhibition was -17% in assay [5] (setting [7]); 95% (active) in assay [5] (setting [8]); 93.7% (active) in assay [5] (at 50.0 µM); -14% in assay [6] (setting [7]); 96% (active) in assay [6] (setting [8]); 93.5% (active) in assay [6] (at 50.0 µM).

Values taken from PubChem BioAssay (NCI).
